A selection follows.
aSyn 5UTR act: Activators via SNCA 5'UTR binding, MLPCN | AID 1814 | activity score, % (tested at 7.5 µM), hits read low | alpha-synuclein 5'UTR reporter, activators screen | 7.1% of 300,000 active; in the data active = activity score below about -60%
Of the large screens only hits and unclear results are named; the others gave an inactive call.

COc1ccc(NC(=O)c2cc(CN3C(=O)c4ccccc4C3=O)ccc2OC)cn1	aSyn 5UTR act -86
O=C(NCc1ccc2c(c1)OCO2)c1ccccc1Cl	aSyn 5UTR act -100
Cc1nc(-c2ccc(NC(=O)c3ccc(Br)o3)cc2)cs1	aSyn 5UTR act -175
Fc1ccc(NC(=S)N/N=C/c2ccc(F)c(F)c2)cc1	aSyn 5UTR act -65
Nc1nc2c(s1)CCc1c-2cnn1-c1ccccc1	aSyn 5UTR act -80
CCS(=O)(=O)c1nnnn1-c1ccccc1S(C)(=O)=O	aSyn 5UTR act -174
CCC(C)c1ccc(NC(=O)Nc2cnccn2)cc1 (configuration not stated)	aSyn 5UTR act -188
N/C(=N\OC(=O)c1ccco1)c1cccc(Br)c1	aSyn 5UTR act -249
COC(=O)c1ccc(CC(=O)c2nc3ccccc3s2)cc1	aSyn 5UTR act -63
O=C(Nc1ccc(C(=O)N2CCCC2)cc1)c1ccccc1F	aSyn 5UTR act -65
Cc1nn2c(=O)c(NC(=O)c3ccc(Cl)cc3)cnc2s1	aSyn 5UTR act -65.6
Cc1ccc(SCc2cc(=O)n3ccsc3n2)c(C)c1	aSyn 5UTR act -79
COc1ccc(/C=C2\SC(=S)N(CC3CCCO3)C2=O)cc1 (configuration not stated)	aSyn 5UTR act -89
N#Cc1cn(-c2ccccc2)nc1-c1ccco1	aSyn 5UTR act -147
C(=C\c1ccco1)/c1nc2ccccc2[nH]1	aSyn 5UTR act -141
CCCCCCCCC/C(=N\O)c1ccccn1	aSyn 5UTR act -75
O=C(CSc1nnc(-c2ccc(C(F)(F)F)cn2)o1)Nc1ccccc1Cl	aSyn 5UTR act -98
COc1cccc(/C=C2\CCC(C3CCCC3)C2=O)c1OC (configuration not stated)	aSyn 5UTR act -163
O=C(/C=C/c1ccc(Cl)cc1)NCCc1ccccc1	aSyn 5UTR act -67
C/C=C/c1ccc(OCCn2nnc3ccccc32)c(OC)c1	aSyn 5UTR act -115
CC(C)(C)C(=O)/C(=C/c1ccc(Cl)cc1)n1cncn1	aSyn 5UTR act -173
O=C(NCc1ccccn1)c1ccc(Cn2c(=S)[nH]c3ccc(Br)cc3c2=O)cc1	none
Cc1cc(Cl)ccc1OCC(=O)N1C(C)CCCC1C (configuration not stated)	aSyn 5UTR act -62
CCCCCC(=O)N[C@@H](c1ccccc1)[C@@H](O)C(=O)O[C@H]1C[C@@]2(O)[C@@H](OC(=O)c3ccccc3)C3[C@](C)(C(=O)[C@H](OC(C)=O)C(=C1C)C2(C)C)[C@@H](O)C[C@H]1OC[C@@]31OC(C)=O (some centres not stated)	none
O=c1cc(-c2ccc(O)cc2)oc2ccc(O)cc12	aSyn 5UTR act -151
O=C(NNc1c2ccccc2nc2ccccc12)c1ccc(Cl)cc1	aSyn 5UTR act -80
COc1ccc(NC(=O)C(=O)c2cn(CC(=O)N3CCCC3)c3ccccc23)c(OC)c1	aSyn 5UTR act -86.1
CN(C)c1ccc(NC(=S)NC23CC4CC(CC(C4)C2)C3)cc1	aSyn 5UTR act -129
Cc1ccc(-n2c(C)cc(C(=O)COC(=O)c3c(C)noc3C)c2C)cc1	aSyn 5UTR act -199
O=C(Nc1ccccn1)c1ccc(Cl)s1	aSyn 5UTR act -128.5
C/C(=N\NC(=O)c1ccccc1F)c1ccc(C#N)cc1	aSyn 5UTR act -64
Oc1c(Br)cc(/C=N/Nc2nncc3ccccc23)cc1Br	aSyn 5UTR act -108.6
N#C/C(=C\c1c(Cl)cccc1Cl)c1nc2ccccc2[nH]1	aSyn 5UTR act -64
COc1ccc(-c2nc(C#N)c(NCc3ccco3)o2)cc1	aSyn 5UTR act -182.2
Oc1c(C=NCc2ccccc2)sc2ccccc12	aSyn 5UTR act -103
Cc1cc(C(=O)COC(=O)c2ccc(O)cc2)c(C)n1-c1ccccc1F	aSyn 5UTR act -78
NNC(=O)c1cc2cc3ccccc3nc2s1	aSyn 5UTR act -94
Cc1cc(C(=O)NC2CCCCC2)c(C)n1-c1ccc(F)cc1	aSyn 5UTR act -174
CNC(C)C#Cc1ccc2c(=O)c3c(OC)cccc3oc2c1 (configuration not stated)	aSyn 5UTR act -66
CCCn1cnc2cc(NCc3ccc(Br)cc3)ccc21	aSyn 5UTR act -93
COc1ccc(OCc2cc(C(=O)N(C)Cc3cc(C)no3)no2)c(Cl)c1	aSyn 5UTR act -182
CC1(C)Cc2c(c(N3CCOCC3)nc3snc(N)c23)CO1	aSyn 5UTR act -169
CSc1nccc(N/N=C/c2ccccc2)n1	aSyn 5UTR act -157.7
CC(=O)Nc1sc(N/N=C\c2cccc(Cl)c2)nc1-c1cccs1	aSyn 5UTR act -82
COC(=O)c1cn(C(=O)c2ccc(OC)cc2)c2ccccc12	aSyn 5UTR act -146.8
O=C(Nc1nc(-c2ccc(F)cc2)cs1)C1CCCO1 (configuration not stated)	aSyn 5UTR act -97
CCC(=O)NC(=S)Nc1ccc(NC(=S)NC(=O)c2ccccc2)cc1	aSyn 5UTR act -104
COc1cc(-c2ccccc2)nc(N)n1	aSyn 5UTR act -117
Cc1ccc(C(=O)Nc2ccc3c(c2)nc2n3CCSC2)cc1	aSyn 5UTR act -67
Cc1ccc(-c2csc(NC(=O)N3CCOCC3)n2)cc1	aSyn 5UTR act -103
Cc1nc(NC(=O)c2ccccc2)sc1-c1csc(Nc2ccc(Cl)cc2)n1	aSyn 5UTR act -65
CC(=O)c1ccc(Nc2nc(-c3cccnc3)cs2)cc1	aSyn 5UTR act -130.4
Brc1ccc(/C=N/Nc2ccccn2)cc1	aSyn 5UTR act -193
COCCn1c(C)cc(C2=NNC(=Nc3ccccc3F)SC2)c1C	none
Cc1nn(-c2cccc([N+](=O)[O-])c2)c(N)c1-c1ccccc1	aSyn 5UTR act -83
CC(C)c1ccc(Nc2nc(CC(=O)O)cs2)cc1	aSyn 5UTR act -77
COc1ccc(NC(=O)C2C(=O)N(CCO)C3(C)CC2c2ccccc2O3)cc1 (configuration not stated)	aSyn 5UTR act -103
O=C(Nc1ccc2c(c1)OCO2)c1cccc(F)c1	aSyn 5UTR act -183
N/C(Cc1ccc([N+](=O)[O-])cc1)=N\OC(=O)c1ccccc1F	aSyn 5UTR act -185
O=C(Nc1ccc(Cl)c(Cl)c1)Nc1ccc(N2CCCC2)c(S(=O)(=O)Nc2ccccc2Cl)c1	none
Cc1cc(N/N=C/c2ccc(O)c(C)c2O)nc(-c2ccccc2O)n1	none
COc1ccc(-c2cnn3c4c(c(C)nc23)CCN4C(C)C)cc1OC	aSyn 5UTR act -70
O=C(CCSCc1ccccc1F)N1CCN(c2ccccn2)CC1	aSyn 5UTR act -78
Cc1c(OCc2ccc([N+](=O)[O-])cc2)ccc2c3c(c(=O)oc12)CCC3	aSyn 5UTR act -114
O=C(/C=C/Nc1ccccc1Br)c1ccccn1	none
Cc1ccc(C(=O)O/N=C(\N)c2ccccn2)c(Cl)c1	none
Cc1ccc(NC(=O)c2ccc3ccccc3n2)nc1	aSyn 5UTR act -163
CCCC(C)C(=O)Nc1nc(C)c(-c2csc(Nc3cc(OC)ccc3OC)n2)s1 (configuration not stated)	none
N#Cc1cn(-c2ccccc2)nc1-c1ccccc1	aSyn 5UTR act -78
CCc1cc2cc(C(=O)Nc3ccccc3F)sc2s1	aSyn 5UTR act -134
COc1ccc2nc(NC(=S)NC(=O)c3ccco3)sc2c1	aSyn 5UTR act -133
C/C(N)=C(/C#N)C(=O)CSc1ccc2c(c1)OCCO2	aSyn 5UTR act -125
C/C(=N\NC(=O)c1nnn(-c2nonc2N)c1CN(C)c1ccccc1)c1ccccn1	none
O=C(c1ccc2c(c1)OCO2)N1CCN(c2cccc(C(F)(F)F)c2)CC1	aSyn 5UTR act -77
CCOc1cc(N2CCOCC2)c(OCC)cc1NC(=O)c1cc(-c2ccco2)nc2ccccc12	none
O=C(NCc1ccccc1F)c1ccc2c(c1)OCCO2	aSyn 5UTR act -80
